Screening results (PubChem)
The entries come from a sample that favours hits as a whole.
KDM5B inh = Primary screen for KDM5B Histone Demethylases FDH-coupled qHTS | Lysine-specific demethylase 5B (Homo sapiens), Q9UGL1 | KDM5B demethylase, FDH-coupled NADH fluorescence (FDH is formaldehyde dehydrogenase) | Potency, µM (titrated, usually from 57.7 µM), most hits filed as inhibitors | actives 2.6% (n = 220,000) | AID 1347165, 2019; active means well fitted inhibition curve with a large enough effect; further: 0% is about no effect; nearly all actives have a fitted effect of over 70% in size
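KDM5BΔAP (200 nM final) in 50 mM HEPES pH 7.5, 0.01% Tween-20 was preincubated 10 min at RT with compound over a concentration range. Substrate mix (H3K4me3 12.5 µM, α-KG 25 µM, Fe²⁺, ascorbate, NAD⁺, FDH) was added, and NADH fluorescence change over 30 min gave dose-response curves.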
* hit, by the source's call; i = inactive. Potency means the concentration at half of the fitted maximal effect.

SMILES	KDM5B inh
COc1c(Cl)cc(C(=O)N2CCN(Cc3cc(=O)n4ccsc4n3)CC2)cc1Cl	i
Cc1csc(CN2CCCC(c3n[nH]c(=O)n3-c3ccccc3)C2)n1 (centres undefined)	i
CCN(CC)C(=O)c1ccc2c(c1)n(Cc1ccc(OC)cc1)c(=O)c1ccnn12	i
Cc1cc(C(=O)NCC2CC2)c2c(C3CCNCC3)noc2n1	i
CCC(CC)C(=O)NC[C@H]1O[C@@H](CC(=O)N2CCN(c3ccccn3)CC2)[C@H](O)[C@@H]1O	32µM*
COc1ccc(CNC(=O)c2c(C)noc2-c2ccco2)cc1	i
Cc1noc(-c2cccs2)c1C(=O)NC(C)CCc1ccccc1 (centres undefined)	28µM*
COc1ccc(OC)c(C2CC(=O)Nc3c2c(C)nn3-c2ccc3nnc(C)n3n2)c1 (centres undefined)	i
O=c1[nH]cccc1-c1nc2ccccc2[nH]1	i
Cc1ccc(-n2cccc2C=O)cc1C	i
CN1CCN(Cc2cn3c(=O)n(C)cc(-c4cccc(OC(F)(F)F)c4)c3n2)CC1	i
COC(=O)c1ccccc1NC(=O)N1CCC[C@@H](O)[C@H](NC(=O)c2ccc(OCc3ccccc3)cc2)C1	25µM*
CCCc1nnc(NC(=O)c2ccc3ccccc3n2)s1	i
CCCNC(=O)C1CC(=O)N(c2n[nH]c3cccc(F)c23)C1 (centres undefined)	i
COC(=O)C(OC(=O)c1[nH]c(C)c(C(C)=O)c1C)c1ccccc1Cl (centres undefined)	i
O=C(Nc1cccc(OC(F)(F)F)c1)[C@@H]1COCC(=O)N1Cc1ccc(F)cc1	i
Cc1nn2c(c1-c1ccccc1-c1ccccc1)N(CCC(C)C)CCC2	6.3µM*
CN(C)C[C@@H]1CN(c2ccncn2)C[C@H]1NC(=O)CC1CCCCC1	i
COc1nccnc1NC1CCN(C(=O)c2ccccc2C)CC1	28µM*
NC(N)=NC(N)=Nc1ccccc1Cl	i
OC[C@@H]1CN(Cc2cccc3[nH]ccc23)C[C@H]1c1ccncc1	25µM*
COCCNc1ncc(-c2ccc(O)c(OC)c2)c2c1OCC2	35µM*
CCCNC(=O)Cn1ccn2nc(-c3ccccc3)c(CO)c2c1=O	i
CCc1nc2c(=O)n(CC(=O)N(CC)Cc3ccccc3)nc(C)c2s1	i
Cc1ccsc1-c1[nH]nc2ncc(-c3cccc(CO)c3)nc12	i
SMILES	KDM5B inh
CN(Cc1ccccc1)C(=O)CCNC(=O)Nc1ccccc1	i
COCCC(=O)N1CCCC(C(=O)N2CCN(c3ccccn3)CC2)CCNC(=O)CC1 (centres undefined)	28µM*
CCCCn1c(SCC(=O)NCc2ccccc2)nc2cc(C(=O)OC)ccc2c1=O	i
CCOC(=O)CNC(=O)Cc1ccc(OC)cc1	i
COCC1CN(C(C)=O)CC12CCN(C(=O)c1ccccc1OC)CC2 (centres undefined)	i
CCOc1cccc(C(N)=S)c1	i
O=C(Nc1ccc(N2CCOCC2)nc1)c1ccccc1Cl	i
CCCCc1ncc(-c2c(-c3ccccc3)ncn2CCCn2ccnc2)[nH]1	i
Cc1ccc(-c2nc(C(=O)N3CCN(c4cccc(C)c4)CC3)no2)cc1	i
COc1ccc(COC(=O)C2=C(C)NC3=C(C(=O)CCC3)C2c2cccc(OC)c2OC)cc1 (centres undefined)	i
Cc1nc(CN2Cc3nc(Nc4ccc(C(F)(F)F)cc4)ccc3OCC2=O)cs1	35µM*
C[C@@]1(O)CCN(C(=O)CCc2ccc(-c3cccs3)o2)C[C@@H]1O	13µM*
COc1ccc(C2CC(=O)Nc3cc(OC)cc(OC)c32)cc1 (centres undefined)	i
CCCn1ccc2sc(C)c(C(=O)NCc3ccccc3)c2c1=O	i
Cc1ccc(C)c(-n2nc(-c3c(C)nc4scc(CC(=O)N5CCOCC5)n4c3=O)cc2C)c1	28µM*
COc1ncccc1-c1cc2c(ccn2C(C)C)c(C(=O)NCc2c(C)cc(C)[nH]c2=O)n1	i
COCCN1C(=O)[C@@H]2C[C@@H](CN2C(=O)c2ccc(Cl)cc2)Oc2ccccc21	i
CN1CCC(NCc2nc3c(n2Cc2ccccc2)C(=O)N(CCOc2ccccc2)CCN3)CC1	i
COCc1noc(CCNC(=O)c2cc(-c3ccccc3)on2)n1	i
COc1ccc([C@H]2C[C@@H](O)[C@@H](O)[C@@H]2NC(=O)c2cc(C)n(C)n2)cc1	i
CSCc1cccc(C(=O)O)c1	i
CCc1nc(C#N)c(N2CCN(c3ccccc3)CC2)o1	i
COc1ccc(-c2ccc3nnc(CNC(=O)C(C)Oc4cccc(Cl)c4)n3n2)cc1 (centres undefined)	28µM*
COc1ccccc1CC(=O)N1CCc2nn(C)c(=O)n2CC1	i
Cc1ccc(-c2cc(C(=O)NC3CCCCC3)c3ccccc3n2)cc1	i
SMILES	KDM5B inh
C=CCn1cc2c3c(cccc31)[C@H](CC(C)C)N[C@H](C(=O)NCCN(C)C)C2	32µM*
Cc1ccc(CNC(=O)c2ccc3c(c2)n(Cc2ccccc2)c(=O)c2ccnn23)o1	32µM*
O=C(CCC1CCCCC1)Nc1ccc(I)cc1	i
Cc1ccc(C2=C(O)C(=O)N(Cc3cccnc3)C2c2cccc(Cl)c2)cc1 (centres undefined)	i
CN1CCN(Cc2ccc(Nc3ncc(-c4cncnc4)c4c3OCC4)cc2)CC1	i
COc1ccc(-c2nnsc2C(=O)NC(C)CCc2ccccc2)cc1 (centres undefined)	i
COc1cccc(-c2cc(C(=O)N3CCN(c4ncccn4)CC3)c3ccccc3n2)c1	i
CCC(=O)N1CCC2(CC1)CC(N1CCN(c3ccccn3)CC1)CCO2 (centres undefined)	i
CC(C)(C)NC(=O)c1cnn(-c2ccccc2)c1C1CCN(C(=O)OC(C)(C)C)CC1	i
COCC1CN(C(C)=O)CC12CCN(C(=O)Cc1cccc(F)c1)CC2 (centres undefined)	i
N#Cc1ccc(C(=O)OCCOc2cccc(Cl)c2)cc1	i
COc1cc(CCC(=O)N(C)C2CCc3nn(CC4CC4)c(=O)n3CC2)on1 (centres undefined)	i
CC(C)c1ccc(CC(=O)N2CCCc3ncc(C(=O)Nc4cccc(C(F)(F)F)c4)cc32)cc1	25µM*
Cc1cc(C)cc(C(=O)NC(C)c2ccc(CC(C)C)cc2)c1 (centres undefined)	i
Cc1ccsc1C(=O)NCc1ccc(Cl)cc1	i
COCCNc1nc2cc(C(=O)N3CC[C@H](CO)[C@@H](O)C3)ccc2n1C	28µM*
CCOC(=O)C1=C(C)N(C)C(=O)N(C)C1c1cccc(Br)c1 (centres undefined)	i
O=C(NC1CCN(c2cc(-c3cccs3)[nH]n2)CC1)c1ccc(F)cc1F	i
Cc1ccc(C(=O)COC(=O)c2cc3ccccc3oc2=O)cc1C	i
COc1ccc2[nH]c(CO)cc2c1	i
COC(=O)c1ccc(CNC(=O)c2ccc(F)cc2)cc1	i
CN(C)c1ccc(NC(=O)/C=C/c2ccccc2)cc1	i
O=Cc1c(-c2ccc(Cl)cc2Cl)[nH]c2ccccc12	i
COc1ccc(C(=O)Nc2ccnn2Cc2cccs2)cc1S(=O)(=O)N(C)Cc1ccccc1	i
CN(C)C[C@@H]1CN(Cc2ccncc2)C[C@H]1NC(=O)c1ccc(Cl)cc1	20µM*
